Compounds without any hit were thinned out: in the full panel of roughly 83,000, 20% have a hit.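 Results are percent growth after 48 hours of single-concentration exposure. 100 means growth as in untreated cells, lower positive values show inhibition; negative values down to -100 show cell death.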 A number with no mark means an inactive call. Calls of active or inactive are those of the source. How the source made its calls: active means growth percent below 10; inactive means the rest.
Assays:
Assay in all cases: NCI-60 one-dose screen, 48 h (100 = growth as untreated, 0 = no growth, -100 = all killed)
[1] = tested on: SR leukemia; details: 10 µM unless noted
[2] = tested on: RPMI-8226 leukemia; details: 10 µM unless noted
[3] = tested on: OVCAR-8 ovarian; details: 10 µM unless noted
[4] = tested on: OVCAR-5 ovarian; details: 10 µM unless noted
[5] = tested on: OVCAR-4 ovarian; details: 10 µM
[6] = tested on: SK-OV-3 ovarian; details: 10 µM unless noted
[7] = tested on: IGROV1 ovarian; details: 10 µM unless noted
[8] = tested on: OVCAR-3 ovarian; details: 10 µM unless noted
[9] = tested on: NCI/ADR-RES ovarian; details: 10 µM unless noted
[10] = tested on: T-47D breast; details: 10 µM unless noted
[11] = tested on: BT-549 breast; details: 10 µM unless noted
[12] = tested on: SW-620 colon; details: 10 µM unless noted
[13] = tested on: MCF7 breast; details: 10 µM unless noted
[14] = tested on: HCT-116 colon; details: 10 µM unless noted
[15] = tested on: HCC-2998 colon; details: 10 µM unless noted
[16] = tested on: KM12 colon; details: 10 µM unless noted
[17] = tested on: MDA-MB-435 melanoma; details: 10 µM unless noted
[18] = tested on: HS 578T breast; details: 10 µM unless noted

| Structure (SMILES) | growth [1] | growth [2] | growth [3] [%] | growth [4] | growth [5] | growth [6] [%] | growth [7] | growth [8] | growth [9] [%] | growth [10] | growth [11] [%] | growth [12] [%] | growth [13] [%] | growth [14] [%] | growth [15] [%] | growth [16] [%] | growth [17] | growth [18] [%] |
| --- | --- | --- | --- | --- | --- | --- | --- | --- | --- | --- | --- | --- | --- | --- | --- | --- | --- | --- |
| C=CCCCCOc1ccccc1-c1cnc(OCCCCC=C)n1C | 30.7% | 80.8% | 83.9 | 95.2% | 97.9% | 75 | 62.9% | 51.3% | 30.4 | 61.9% | 96.8 | 30.8 | 42.2 | 61 | 61.1 | 38.4 | – | – |
| N#CC1C(=O)NC(c2ccccc2[N+](=O)[O-])c2sc3c(F)cccc3c21 (stereo not drawn) | 67.9% | 41.3% | 75 | -15.1% (active) | -0.483% (active) | 72.8 | 0.306% (active) | -14.5% (active) | 68.5 | 2.51% (active) | 89.2 | 21.9 | 23.4 | 11 | 93.8 | 91.4 | 102% | – |
| COc1ccc2nc3c(cc2c1)C(=O)CC(C(F)(F)F)C3 (stereo not drawn) | 16.4% | 93.3% | 40 | 57.7% | 95.7% | 56.8 | 36.6% | 5.3% (active) | 18.9 | 41.1% | 61 | 41.5 | 83.1 | 11.9 | 84 | 11.6 | -47.7% (active) | – |
| CCCCCCCCCN(CCCCCCCCC)C(C)C(=O)c1ccc2cc(Br)c3ccccc3c2c1 (stereo not drawn) | 7.35% (active) | 68.7% | 94 | 80.4% | 85.7% | 90.8 | 75.7% | 89.1% | 84.9 | 79.8% | 101 | 67 | 97.7 | 73.5 | 47.7 | 81.4 | 76.5% | – |
| Cc1nn(-c2ccccc2)c(N2CCOCC2)c1-c1nc2ccc([N+](=O)[O-])cc2[nH]1 | 87.2% | 97.6% | 102 | 108% | 98.9% | 135 | 111% | 110% | 105 | 95.8% | 96.8 | 116 | 96.6 | 97.8 | 133 | 103 | 96.1% | – |
| CC(C)C1=NOC(=O)C1=Cc1cn(-c2ccccc2)nc1-c1ccc(Cl)cc1 | -22% (active) | -28.5% (active) | 79.2 | 99.1% | 98.2% | 106 | 79.6% | 86.2% | 91.7 | 74.6% | 117 | 61.4 | – | 50.4 | 72.5 | 91.7 | 76.4% | – |
| CCOc1cccc2c(NC(C)CCCN(CC)CC)c(C)cnc12 (stereo not drawn) | 96.6% | 107% | 103 | 106% | 108% | 95.8 | 102% | 110% | – | 115% | 99.8 | 96.6 | 97.7 | 93.4 | 115 | 99.1 | 101% | – |
| Nc1nc(SCc2cccc([N+](=O)[O-])c2)c2[nH]cnc2n1 | 95.6% | 91.8% | 96.5 | 101% | 99.3% | 109 | 89.2% | – | 97.6 | 92.4% | 103 | 107 | 88 | 101 | 112 | 99.8 | 104% | 99.9 |

From PubChem BioAssay (NCI)
